Data: PubChem BioAssay AID2685 (National Center for Advancing Translational Sciences (NCATS), 2010)
The campaign covered roughly 320,000 compounds. About 2,100 (0.66%) were called active. Another 53% or so got no clear call; they are omitted. Calls come from the whole dose curve; as a rule, active = well fitted inhibition curve with a large enough effect in the signal ratio, with a control signal flat (not every such curve was filed as active); inconclusive = small, poorly fitted or top-dose-only effect, or effect the other way, or a change in a side signal; inactive = flat fitted curve, though single readings scatter; the % refers to the signal ratio. The sample as a whole holds a higher share of actives than the screen did.

experiment: qHTS Assay for Lipid Storage Modulators in Drosophila S3 Cells; conditions: BODIPY lipid droplet fluorescence, 18-24 h, cells fed with added oleic acid; cell number change: measured here: cell count max response; series mostly up to 46.1 µM; lipid storage change, negative = inhibition: at the top concentration;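 for cell number change: cells counted by Cell Tracker Red CMTPX staining in the red channel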; for lipid storage change, negative = inhibition: % is set by controls: 0 for no effect and ±100 for the full control effect
Procedure, shortened: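 Laser-scanning cytometry quantifies lipid droplet accumulation (500–530 nm total intensity; droplet/cell object ratio) in oleic acid-fed (400 uM added) Drosophila S3 cells treated with a concentration series. 20 uM Triacsin C defined 100% inhibition.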
Potency is the fitted concentration of half-maximal effect.

Compound | lipid storage change, negative = inhibition | cell number change | Potency | outcome
COc1ccc(C(=O)NCCCCCC(=O)O)cc1OC |  | -16% | 9.2 µM (active) | 
O=S(=O)(c1ccc(Br)cc1)c1nc(-c2ccccc2)oc1NCCN1CCOCC1 | 0.674% (inactive) | 2.89% |  | 
CCO[C@H]1OC(C(=O)N2CCN(C)CC2)=C[C@@H](C2CC2)[C@@H]1CCCO | -7.66% (inactive) |  |  | 
CCOCCCNc1nc(-c2ccccc2)nc2ccccc12 |  | 9.97% | 4.61 µM (active) | 
CCOC(=O)N1CCN(C(=O)c2ccc(Cn3c(=S)[nH]c4cc(OCC)c(OCC)cc4c3=O)cc2)CC1 | 7.39% (inactive) |  |  | 
O=[N+]([O-])c1cccc(-c2nc(-c3ccccc3)c(-c3cccs3)[nH]2)c1 | -10.9% (inactive) | -14.7% |  | 
CCOC(=O)c1c(C)[nH]c(NC(=O)Nc2ccc(NC(C)=O)cc2)c1C |  | 22.7% |  | inactive
COc1cccc(CNC(=O)CCCn2ncn3c(cc4occc43)c2=O)c1 |  | -2.59% |  | inactive
CCOC(=O)C1CCN(CC(O)COCc2ccccc2)CC1 (stereo not drawn) | 10.2% (inactive) | 4.71% |  | 
COc1ccc(C(=O)N/N=C(\C)CC(=O)Nc2cccc(C(F)(F)F)c2)cc1 | -0.39% (inactive) | -2.05% |  | 
COc1ccc(CCNC(=O)C(NC(=O)OCc2ccccc2)C(C)C)cc1OC (stereo not drawn) | 3.69% (inactive) | 2.79% |  | 
CCN(CC)CCNC(=O)CCn1nc(-c2ccc(Cl)cc2)ccc1=O | -4.06% (inactive) | 9.34% |  | 
COc1cccc(NC(=O)Nc2ccc3c(c2)nc(C)n3C)c1 | 1.42% (inactive) | -12.3% |  | 
COc1ccc(NC(=O)c2cc3n(n2)C(C(F)(F)F)CC(c2ccc4c(c2)OCO4)N3)cc1OC (stereo not drawn) |  | -18.2% | 16.4 µM (active) | 
O=C(CCN1C(=O)/C(=C/c2ccc(F)cc2)SC1=S)N[C@@H](CO)Cc1ccccc1 |  | -1.15% | 29.1 µM (active) | 
CN(C)S(=O)(=O)N1CCN(C(=O)c2ccccc2)CC1 |  | 10.4% | 23.1 µM (active) | 
N#Cc1ccc(CN2CCN(C(=O)CCNS(=O)(=O)c3ccc(F)c(Cl)c3)CC2)cc1 |  | -29% | 20.6 µM (active) | 
NS(=O)(=O)c1ccc(CCNC(=O)CSc2ccc3ccccc3c2)cc1 |  |  |  | inactive
O=C(CCCCCNC(=O)c1ccccc1)N/N=C/c1ccc(O)cc1O | -5.27% (inactive) | 1.3% |  | 
CN1/C(=C\C(=O)Nc2ccc(F)cc2)C(C)(C)c2ccccc21 | -15.1% (inactive) | -24.5% |  | 
CC(=O)Nc1ccc(S(=O)(=O)N2CCCN(S(=O)(=O)c3ccc(C)cc3)CC2)cc1 | -13.6% (inactive) | -14.2% |  | 
CC(=O)Nc1ccc(NC(=O)CC(NC(=O)c2ccccc2)c2ccccc2)cc1 (stereo not drawn) |  | 19% |  | inactive
COc1ccc(C(=O)O)cc1S(=O)(=O)Nc1cccc(C(F)(F)F)c1 |  | -15.9% | 29.1 µM (active) | 

Compound | lipid storage change, negative = inhibition | cell number change | Potency | outcome
CCOC(=O)N1CCC(NCCNC(=O)c2ccco2)CC1 |  | -0.499% |  | inactive
O=C(c1cccc2ccccc12)N1CCCCC1 |  | -5.25% | 8.2 µM (active) | 
CC(=O)c1sc2nsc(SCCN3CCCCC3)c2c1N | -3.85% (inactive) | 1.58% |  | 
CCOC(=O)c1sc(=NC(=O)c2ccc(OC)c(OC)c2)n(C)c1C | 9.28% (inactive) | 0.273% |  | 
Cc1cccc2cc3c(N)c(C(=O)Nc4ccc(N5CCOCC5)cc4)sc3nc12 | 5.73% (inactive) | -1.66% |  | 
COC(=O)c1cccc(-c2ccc(/C=N/N3C(=O)C4C5C=CC(C6CC56)C4C3=O)o2)c1 (stereo not drawn) | -10.1% (inactive) | -7.37% |  | 
CCC(C)c1ccc(NC(=O)Nc2cnccn2)cc1 (stereo not drawn) | -6.7% (inactive) | 13.7% |  | 
CCN1CCN(C(=S)c2ccc(Br)cc2)CC1 | -3.85% (inactive) | -1.28% |  | 
COc1ccc(S(=O)(=O)N2CCCCC2)cc1NC(=O)CNc1ccc(F)cc1C | 29% (inactive) | 11.8% |  | 
COc1cccc(N(CC(=O)NCCSCc2ccc(Cl)cc2)S(C)(=O)=O)c1 | -30.8% (inactive) | -16.4% |  | 
CC(O)/C=C/c1ccc2ccccc2n1 (stereo not drawn) |  | -12.5% |  | inactive
O=C(COC(=O)C1CSC2(c3ccc(F)cc3)CCC(=O)N12)NC(=O)NC1CCCC1 (stereo not drawn) | -22.5% (inactive) | 8.51% |  | 
CCOc1nc(SC(C(C)=O)C(=O)Nc2ccccc2)nc(N(C)C)n1 (stereo not drawn) | 3.93% (inactive) | -9.19% |  | 
O=C1Nc2ccc(Br)cc2C12NNc1ccccc1O2 (stereo not drawn) |  |  | 23.1 µM (active) | 
Cc1ccc(C(O)(C(=O)NNc2ccc3ccccc3n2)c2ccc(C)cc2)cc1 | -4.95% (inactive) | -2.27% |  | 
COc1cccc(CNC(=O)N[C@@H](C)C(=O)O)c1 | -15.6% (inactive) | 1.68% |  | 
O=[N+]([O-])c1cc([N+](=O)[O-])c2cc3ccccc3nc2c1 |  | -20.7% | 3.26 µM (active) | 
Cc1ccc(OCC(O)CN2CCN(c3ccccc3)CC2)cc1 (stereo not drawn) |  | -26.7% |  | inactive
CC1(C(=O)NC2CCCCCC2)CCC(=O)N1Cc1ccc2c(c1)OCO2 (stereo not drawn) |  | -18.4% |  | inactive
CCOC(=O)N1CCN(S(=O)(=O)N2CCCC(C(=O)NCCc3ccc(OC)c(OC)c3)C2)CC1 (stereo not drawn) | -9.88% (inactive) | -20.2% |  | 
COc1cccc(NC(=S)N2CCN(C(c3ccccc3)c3ccccc3)CC2)c1 | 17% (inactive) |  |  | 
Cc1cc(N2CCCCC2)nc2c(C)cccc12 | 9.06% (inactive) | 3.12% |  | 
CSc1nc(=S)n(Cc2ccccc2)c(C)c1C(C)=O | 0.545% (inactive) | 2.19% |  | 

Compound | lipid storage change, negative = inhibition | cell number change | Potency | outcome
COCCN1CN=C(Nc2nc(C)c3ccc(C)cc3n2)NC1 | 7.94% (inactive) | 3.94% |  | 
CCOc1ccc2oc(C(=O)NC(C)(C)CC)c(C)c2c1 | 5.67% (inactive) | -22.3% |  | 
CCn1c2ccccc2c2cc(N=C3SC(CC(=O)Nc4ccccc4OC)C(=O)N3C)ccc21 (stereo not drawn) | 3.11% (inactive) |  |  | 
O=[N+]([O-])/C(=C\Nc1ccc(F)cc1F)S(=O)(=O)c1ccccc1 | 9% (inactive) |  |  | 
O=S(=O)(Nc1ccncc1)c1ccc(Cl)cc1 |  | -14.9% | 10.3 µM (active) | 
CCOc1cc(CNCC2CCCN2CC)cc(Cl)c1OC (stereo not drawn) | 0.755% (inactive) | 12.4% |  | 
O=C(Cn1nc(Cc2cccnc2)c2ccccc2c1=O)Nc1cccnc1Cl |  | 1.33% |  | inactive
O=[N+]([O-])c1ccc(N/N=C/c2sc(N3CCOCC3)nc2-c2ccccc2)c(S(=O)(=O)Nc2ccccc2Cl)c1 |  |  | 1.03 µM (active) | 
COC(=O)c1ccc(NC(=S)NCc2ccco2)cc1 | -4.68% [at 9.22 µM] (inactive) | -29.4% |  | 
Cc1cc(C)nc(/N=C(\NC(=O)C(C)(C)C)Nc2ccccc2)n1 | 16.5% (inactive) | 7.69% |  | 
S=C(NCC1CCCO1)NC12CC3CC(CC(C3)C1)C2 (stereo not drawn) | 1.37% (inactive) | 5.13% |  | 
O=[N+]([O-])c1cc(C(F)(F)F)ccc1NCCCCNS(=O)(=O)c1ccc(Cl)cc1 |  | -16.8% | 25.9 µM (active) | 
N#Cc1c(Cl)nc(SCc2ccccc2)nc1-c1ccccc1 | -0.854% (inactive) | -2.68% |  | 
COCCn1c(=S)[nH]c2cc(C(=O)NC(C)C)ccc2c1=O |  |  |  | inactive
CCOC(=O)CS(=O)(=O)c1ccccc1 | -0.796% (inactive) | 1.52% |  | 
Cn1cc(CN2CCC(CO)CC2)c(-c2ccc(Oc3ccccc3)cc2)n1 |  | -5.37% |  | inactive
COc1ccc(S(=O)(=O)N(C)CC(=O)N2CCCCCC2)cc1 | 9.93% (inactive) | 7.92% |  | 
Cc1ccc(S(=O)(=O)N2CCC(C(=O)NCc3ccncc3)CC2)cc1 |  | 12.7% | 18.4 µM (active) | 
COc1ccc(/C=N/NC(=O)Cn2nc([N+](=O)[O-])cc2C)c(OC)c1OC | -1.52% (inactive) | 15.6% |  | 
O=C(COC(=O)C1CCCN1C(=O)c1cccs1)Nc1ccc2c(c1)OCO2 (stereo not drawn) | 17.5% (inactive) | 11.1% |  | 
Cc1cccc(OCCC(=O)OCC(=O)N2CCc3ccccc32)c1 | 0.68% (inactive) | 16.2% |  | 
CN1CCN(C(c2ccccn2)c2cc(Cl)c3cccnc3c2O)CC1 (stereo not drawn) |  |  |  | inactive
O=C(CCN1C(=O)/C(=C/c2ccccc2Cl)SC1=S)Nc1ccccn1 |  | -0.66% | 20.6 µM (active) | 

Compound | lipid storage change, negative = inhibition | cell number change | Potency | outcome
O=C(CCC(=O)OC(C(=O)c1ccccc1)c1ccccc1)Nc1ccccc1 (stereo not drawn) |  | -23.6% | 0.731 µM (active) | 
O=C(CSc1ncn[nH]1)c1ccc(OC(F)F)cc1 | 14.1% (inactive) | 6.27% |  | 
CCN(CC)S(=O)(=O)c1c(OC)cc(C)c(Cl)c1C | -25% (inactive) | 8.74% |  | 
CC(=O)N1c2c(cc(Br)cc2S(=O)(=O)NCc2ccc3c(c2)OCO3)CC1C (stereo not drawn) | -20.4% (inactive) | -27.2% |  | 
O=C(O)CCc1ccc(-c2ccc(Br)cc2)n1Cc1ccco1 |  | -8.78% | 6.51 µM (active) | 
O=C(CN1C(=O)CSC1=O)Nc1ccc(N2CCOCC2)cc1 |  |  | 20.6 µM (active) | 
CC(=O)Nc1ccc(S(=O)(=O)NCCC(=O)NCCOc2ccccc2)cc1 | 1.4% (inactive) | -2.82% |  | 
Cc1cccc(NC(=S)NCC(c2cccnc2)N2CCOCC2)c1 (stereo not drawn) | 16.3% (inactive) | 16.1% |  | 
CCC(C)NC(=O)CN1C(=O)C(CC)Sc2ccccc21 (stereo not drawn) | -2.81% (inactive) | -9.92% |  | 
O=C(OCCOCCN=C1NS(=O)(=O)c2ccccc21)c1ccncc1 |  | 0.489% |  | inactive
Clc1ccc(NNc2ccnc3cc(Cl)ccc23)cc1 | 7.38% (inactive) | 9.5% |  | 
O=C(Nc1ccccc1)c1ccc(NCCc2ccccc2)c([N+](=O)[O-])c1 | -5.93% (inactive) | -13.2% |  | 
COc1ccc(NC(=O)c2cccc(NC(=O)c3ccccc3)c2)c(OC)c1 | -15.5% (inactive) | -2.85% |  | 
O=C(NCc1ccc2c(c1)OCO2)c1nc(S(=O)(=O)Cc2ccccc2)ncc1Cl |  |  |  | inactive
O=C(CSc1nnc(-c2cccnc2)n1CCN1CCCCC1)Nc1cccc(Cl)c1 | 0.818% (inactive) | 11.7% |  | 
Cc1ccc2nc(SC(C)C(=O)N3CCCC3)[nH]c2c1 (stereo not drawn) |  | 17.4% |  | inactive
CN(CC(=O)NCc1ccc(F)cc1)S(=O)(=O)c1ccc2c(c1)c(=O)n(C)c(=O)n2C |  |  |  | inactive
COc1cc(OC)cc(C(=O)NC(=S)NNC(=O)Cc2cccs2)c1 | 14.8% (inactive) | 0.453% |  | 
O=C(CCC(=O)c1ccc(F)cc1)Nc1cccc(C(F)(F)F)c1 | -22% (inactive) | -4.38% |  | 
O=C(N/N=C/c1ccc([N+](=O)[O-])s1)c1ccccc1 |  |  |  | inactive
CCOC(=O)c1cccc(NS(=O)(=O)Cc2ccccc2)c1 | -7.72% (inactive) | -5.1% |  | 
Cn1c(N)c(C(=O)COC(=O)CNS(=O)(=O)c2cccc(Cl)c2)c(=O)n(C)c1=O | -4.82% (inactive) | -1.55% |  | 
